Laboratory results: PubChem BioAssay (NCATS)

Assay: High-throughput drug toxicity screening in the BPDCN cell line Gen2.2 (AID 1224824)
Details: Gen2.2 BPDCN cells; at 45.8 µM (top of the series)
Excerpt: Blastic plasmacytoid dendritic cell neoplasm (BPDCN) is a rare, aggressive and largely incurable hematologic malignancy originating from plasmacytoid dendritic cells (pDCs). Although an initial response to chemotherapy is common, BPDCN prognosis is extremely poor and most patients relapse with drug-resistant disease leading to a median overall survival of ~1 year after diagnosis. To explore novel potential therapeutic strategies in BPDCN, we performed a high-throughput drug toxicity screening in BPDCN cell liens, using of a library of 1,912 small molecules, enriched for compounds that are either approved or in early stages of development for cancer therapy.
A total of 500 exponentially growing Gen2.2 cells were seeded per well in 5 uL of media (RPMI + Glutamine, without phenol red plus10% FBS and 1X Pen/Strep) into 1536-well solid white high base tissue culture treated Greiner One Bio Plates (789173-F), using a multidrop combi dispenser and a small sterile cassette. Compounds and controls totaling 23nL per well (negative control DMSO and positive control 9.2 uM Bortezomib-final) were immediately added to the plates using a 1536 head pin tool from Kalypsys. The plates were then covered with stainless steel gasket lids from Kalypsys and incubated for 48 hours at 37C under 95% relative humidity with 5% CO2. After 48 hours, the plates were removed and allowed to reach room temperature before 3 uL of Cell Titer Glo reagent (Promega) were added using an Aurora Flying Reagent Dispenser Bioraptor. The plates were then spun at 1000 rpms to remove bubbles and incubated for 15 minutes at room temperature before reading on a ViewLux using a luminescent filter with a 10 second exposure. The relative luciferase units were used to calculated percent activity using DMSO as 100% and Bortezomib as 0%.

| Compound | cell viability, % of control (lower = more cytotoxic) [%] |
| --- | --- |
| N#C[C@H](O[C@@H]1O[C@H](CO[C@@H]2O[C@H](CO)[C@H](O)[C@H](O)[C@H]2O)[C@H](O)[C@H](O)[C@H]1O)c1ccccc1 | 180 |
| CC(=CCCC1=CCC(C2=CC(=O)OC2O)OC1O)CCC1=C(C)CCCC1(C)C (stereo not given) | 124 |
| CN1[C@H]2CC(O)C[C@H]1[C@H]1O[C@H]12 (stereo not given in full) | 21.9 |
| C[C@]12CC[C@@H]3[C@@H](CCC4=CC(=O)CC[C@@H]43)[C@@H]1CC[C@@H]2OC(=O)CCc1ccccc1 | 119 |
| CC(C)[C@]12O[C@@H]1[C@@H]1O[C@]13[C@]1(O[C@H]1C[C@@H]1C4=C(CC[C@@]13C)C(=O)OC4)[C@H]2O | 4.5 |
| CC(=O)OCC1=C(C(=O)O)N2C(=O)[C@@H](N)[C@@H]2SC1 | 68.5 |
| Cc1[nH]nc2ccc(-c3cncc(OC[C@@H](N)Cc4c[nH]c5ccccc45)c3)cc12 | 1.9 |
| COc1cc([C@@H]2c3cc4c(cc3[C@@H](O)C3COC(=O)C32)OCO4)cc(OC)c1O (stereo not given in full) | 6.47 |
| CC(C)(C)c1cc(C=C(C#N)C#N)cc(Br)c1O | 12.6 |
| O=C(NCC1CCOCC1)c1cnc(Nc2ccc(Cl)cc2Cl)nc1C(F)(F)F | 7.01 |
| CCN1C[C@]2(OC(=O)c3ccccc3NC(C)=O)CC[C@H](OC)[C@@]34[C@H]5CC6[C@@H](OC)C[C@](O)(C(C[C@@H]23)[C@@H]14)[C@@]5(O)[C@@H]6OC | 137 |
| O=C(N[C@H]1CN2CCC1CC2)c1ccc(Cl)cc1 | 126 |
| O=C(Oc1ccc([N+](=O)[O-])cc1)N1CCC(C(O)(c2ccc3c(c2)OCO3)c2ccc3c(c2)OCO3)CC1 | 40.5 |
| CSCC[C@@H](NC(=O)[C@@H](Cc1ccccc1)NC(=O)CNC(=O)CNC(=O)[C@@H](N)Cc1ccc(O)cc1)C(=O)O | 140 |
| C[C@]12CC[C@H]3[C@@H](CCC4=CC(=O)CC[C@@]43C)[C@H]1CC[C@H]2O | 83.2 |
| CC(N[C@H]1C[C@H]1c1ccccc1)c1ccc2c(c1)OCCO2 (stereo not given in full) | 154 |
| CCOP(=O)(OCC)C(C)NC(=O)N(CCCl)N=O (stereo not given) | 109 |
| NC1=NC(=O)N2CC12 (stereo not given) | 8.27 |
| CCNC(=O)CC1N=C(c2ccc(Cl)cc2)c2cc(OC)ccc2-n2c(C)nnc21 (stereo not given) | 15.2 |
| COc1ccc(N(C(=O)Oc2c(C)cccc2C)c2ccnc(Nc3ccc(N4CCN(C)CC4)cc3)n2)c(OC)c1 | 137 |

| Compound | cell viability, % of control (lower = more cytotoxic) [%] |
| --- | --- |
| C[C@@H]1CC[C@H]2[C@@H](C)C(=O)O[C@@H]3O[C@@]4(C)CC[C@H]1[C@]32OO4 | 95.1 |
| CC(C)(C)[C@]1(O)C[C@@H]2OC(=O)C[C@@]23C(=O)O[C@@H]2OC(=O)[C@H](O)C213 (stereo not given in full) | 106 |
| CCOC(=O)c1cncn1[C@H](C)c1ccccc1 | 124 |
| C#C[C@]1(O)C=C[C@@H]2[C@@H]3CCC4=CC(=O)CC[C@@H]4[C@H]3CC[C@@]21CC | 62.7 |
| CCCC[N+]1(C)[C@H]2CC(OC(=O)[C@H](CO)c3ccccc3)C[C@H]1[C@H]1O[C@H]12 (stereo not given in full) | 119 |
| CN(C)[C@@H]1C(=O)C(C(N)=O)=C(O)[C@@]2(O)C(=O)C3=C(O)c4c(O)cccc4[C@@](C)(O)[C@H]3[C@H](O)[C@@H]12 | 109 |
| CC=C(C)C(=O)O[C@H]1C(C)=C2[C@@H]3OC(=O)[C@@](C)(O)[C@@]3(O)[C@@H](OC(=O)CCC)C[C@](C)(OC(C)=O)[C@@H]2[C@@H]1OC(=O)CCCCCCC | 12.1 |
| C[C@]12CC[C@H](O)CC1=CC[C@H]1[C@H]3CCC(=O)[C@@]3(C)CC[C@@H]12 | 136 |
| O=C(N[C@@H](COc1ccc2[nH]c(=O)[nH]c2c1)c1ccccc1)c1cccn(Cc2ccc(F)c(F)c2)c1=O | 46.5 |
| CC[C@@H](C(N)=O)N1CCCC1=O | 211 |
| CO[C@H]1CCC(O[C@H]2C[C@H]([C@]3(C)CC[C@]4(C[C@H](O)[C@@H](C)[C@@H]([C@@H](C)C=C(C)C(=O)[C@H](C)C[C@H](C)C(=O)O)O4)O3)O[C@]3(O[C@@H]([C@H]4O[C@@](O)(CO)[C@H](C)C[C@H]4C)C[C@H]3C)[C@H]2C)O[C@H]1C (stereo not given in full) | 92 |
| CC(=O)N(C)c1cccc(-c2ccnc3c(C(=O)c4cccs4)cnn23)c1 | 111 |
| CCc1c(C(=O)C(N)=O)c2c(OCC(=O)O)cccc2n1Cc1ccccc1 | 114 |
| O=S(=O)(F)Cc1ccccc1 | 76.9 |
| Clc1ccccc1C(c1ccccc1)(c1ccccc1)n1cccn1 | 108 |
| CC(C)(O)C(=O)Nc1ccc([N+](=O)[O-])c(C(F)(F)F)c1 | 21 |
| c1ccc2c(CN3CCNCC3)cccc2c1 | 112 |
| CC=C(C)C(=O)N[C@@H](c1ccccc1)[C@@H](O)C(=O)O[C@H]1C[C@@]2(O)[C@@H](OC(=O)c3ccccc3)[C@@H]3[C@]4(OC(C)=O)CO[C@@H]4C[C@H](O)[C@@]3(C)C(=O)[C@H](OC(C)=O)C(=C1C)C2(C)C | 47 |
| CC[C@@]1(O)C(=O)OCc2c1cc1n(c2=O)Cc2cc3ccccc3nc2-1 | 4.89 |
| O=C(Oc1ccc([N+](=O)[O-])cc1)N1CCN(Cc2cccc(Oc3ccccc3)c2)CC1 | 151 |
